# Results from PubChem BioAssay AID651661 (Broad Institute, 2012).
# Among all 350,000 compounds or so, about 2,300 (0.66%) were called active. What follows is part of a selection rich in actives, with near analogues and random picks from the rest. Unmarked numbers belong to inactive results.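 Rule for the calls: active = mean inhibition of at least 50% after viability correction, with every replicate also passing that limit; inconclusive = mean reaches 50% but only one of two replicates passes; inactive = the rest.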
# Experiment: EWS/Fli-driven NR0B1 reporter inhibitors, primary screen, A673 cells, NR0B1 luciferase, luminescence, MLPCN library (AID 651661);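 note: firefly luciferase signal divided by Alamar Blue viability fluorescence both relative to DMSO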
# Details: viability-normalised, at 12.6 µM, stronger effect = higher value
row,SMILES,inhibition
1,C[C@H]1CCCCO[C@@H](CN(C)Cc2ccc(C(F)(F)F)cc2)[C@@H](C)CN([C@@H](C)CO)C(=O)c2cc(NC(=O)Nc3ccccc3)ccc2O1,19.3%
2,Cc1cc(C(=O)Nc2ccc3c(c2)C(=O)N(C)[C@@H]2CC[C@@H](CC(=O)NC4CCCC4)O[C@@H]2CO3)no1,4.52%
3,Cc1nc(N=C(N)N)nc2c(C)cccc12,34.9%
4,COc1ccc(NC(=O)C2Cc3c(-c4ccc(Cl)cc4)ccnc3O2)cc1 (configuration not stated),-1.76%
5,CN1C(=O)c2cc(NC(=O)C3CC3)ccc2OC[C@@H]2O[C@H](CC(=O)NCC3CCCCC3)CC[C@@H]21,6.23%
6,COCC(=O)Nc1ccc2c(c1)C(=O)N(C)[C@@H]1CC[C@@H](CC(=O)NCC(F)(F)F)O[C@H]1CO2,-7.87%
7,CC1(C(=O)NCc2ccc(F)c(F)c2)Cc2c(-c3ccc4c(c3)OCO4)ccnc2O1 (configuration not stated),60.1% (active)
8,COc1ccc(/C=C2/SC(=O)N(CCCCCC(=O)Nc3ccccc3C(=O)O)C2=S)cc1,55.1% (active)
9,CC(C)OC(=O)N(C)C[C@@H]1OCc2ccccc2-c2c(n(C)c3ccccc23)C(=O)N([C@H](C)CO)C[C@H]1C,8.3%
10,COc1ccc(CN(C)C[C@H]2OCCCC[C@H](C)Oc3ccc(NS(C)(=O)=O)cc3C(=O)N([C@H](C)CO)C[C@@H]2C)cc1,1.53%
11,COC(=O)C[C@@H]1C[C@H]2c3cc(NC(=O)Nc4ccc(F)cc4)ccc3O[C@H]2[C@@H](CO)O1,6.58%
12,N#CCSc1nc(-c2ccccc2)nc2ccc(F)cc12,19.1%
13,COc1cccc(C#Cc2ccc([C@H]3[C@@H](CO)N(C(=O)c4ccccn4)[C@H]3C#N)cc2)c1,30.6%
14,CCS(=O)(=O)N1CC2(C1)CN(S(=O)(=O)c1ccccc1)[C@H](CO)c1c2c2ccc(OC)cc2n1C,-5.22%
15,C[C@H]1CN([C@@H](C)CO)C(=O)c2ccccc2-c2ccccc2CO[C@@H]1CN(C)C(=O)CCN(C)C,2.93%
16,C[C@@H]1CCCCO[C@@H](CN(C)C(=O)c2ccccc2)[C@H](C)CN([C@@H](C)CO)C(=O)c2cc(NS(=O)(=O)c3cn(C)cn3)ccc2O1,-5.15%
17,CC(=O)N1[C@H](CO)[C@H](c2ccc(-c3ccccc3)cc2)[C@H]1CNC(=O)NC(C)C,0.423%
18,COc1ccc(NC(=O)Nc2ccc3c(c2)C(=O)N([C@@H](C)CO)C[C@H](C)[C@H](CN(C)Cc2ccc(C(F)(F)F)cc2)OCCCC[C@H](C)O3)cc1,6.84%
19,CC[n+]1cc(C)ccc1/C=C/c1ccc(N(C)C)cc1,57.5% (active)
20,N#C[C@@H]1[C@@H](c2ccc(C#Cc3cccc(F)c3)cc2)[C@@H](CO)N1C(=O)C1CCC1,-10%
21,CCn1c(C)c(C)c2cc(C(=O)N3CCN(c4cccc(C)c4C)CC3)ccc21,5.16%
22,C[C@H]1CN([C@@H](C)CO)C(=O)Cc2cc(NS(=O)(=O)c3ccccc3)ccc2O[C@H]1CN(C)Cc1ccc(C(=O)Nc2ccccc2N)cc1,-7.96%
23,CN1CCN(C(=O)C[C@H]2CC[C@H]3[C@H](COc4ccc(NC(=O)C5CC5)cc4C(=O)N3C)O2)CC1,0.362%
24,CCNC(=O)Nc1ccc2c(c1)C(=O)N(C)[C@@H]1CC[C@@H](CC(=O)NC3CCCCC3)O[C@H]1CO2,6.61%

row,SMILES,inhibition
1,Cc1cc(-c2ccc(C)c(S(=O)(=O)Nc3ccc(S(N)(=O)=O)cc3)c2)on1,5.81%
2,CC(C)NC(=O)N1[C@H](C#N)[C@H](c2ccc(C#CC3CCCCC3)cc2)[C@H]1CO,19.7%
3,CCC(=O)Nc1ccc(Nc2nc(Cl)nc(Nc3ccc(NC(=O)CC)cc3)n2)cc1,7.36%
4,C[C@H]1CCCCO[C@H](CN(C)CC2CCCCC2)[C@@H](C)CN([C@@H](C)CO)C(=O)c2cc(NS(=O)(=O)c3ccc(Cl)cc3)ccc2O1,61.5% (active)
5,COCC(=O)Nc1ccc2c(c1)OC[C@@H](C)N(C(=O)c1cnccn1)C[C@H](C)[C@@H](OC)CN(C)C2=O,-0.326%
6,COc1ccc(OC)c(NC(=O)c2sc3nc(C)cc(C)c3c2N)c1,-6%
7,CC(C)CN(C[C@@H]1N[C@@H](CO)[C@H]1c1ccccc1)C(=O)CN(C)C,4.89%
8,O=C(C1CCCC1)N1CC(=O)N2[C@H](C1)[C@@H](c1ccc(-c3ccccc3F)cc1)[C@@H]2CO,-3.17%
9,O=C(C[C@@H]1CC[C@H](NC(=O)C2CC2)[C@H](CO)O1)NCc1ccccc1Cl,-4.63%
10,O=C(Nc1ccc(F)cc1)N1CCCCN2[C@H](CO)[C@H](c3ccc(C#Cc4ccccc4)cc3)[C@H]2C1,84.6% (active)
11,CC(C)(C)[S@](=O)N1Cc2cc(C(=O)N3CCCCC3)nc(-c3cccc(Br)c3)c2[C@@H]1CCO,0.582%
12,CC(CN1CCOCC1)OC(=O)c1ccc(Cl)cc1Cl (configuration not stated),-6.54%
13,CC1(C(=O)NCC2CCOCC2)Cc2c(-c3cccc(C(N)=O)c3)ccnc2O1 (configuration not stated),0.349%
14,C[C@H](O)C#Cc1ccc2c(c1)O[C@@H](CN(C)CC1CCCC1)[C@H](C)CN([C@@H](C)CO)S2(=O)=O,-1.43%
15,CN(CCO)c1ccc(/C=N/Nc2nncc3ccccc23)cc1,67.2% (active)
16,CC(=O)N(C)C[C@@H]1Oc2ncc(C#Cc3ccc(F)cc3)cc2C(=O)N([C@H](C)CO)C[C@@H]1C,-7.39%
17,C[C@@H]1CCCCO[C@@H](CN(C)Cc2ccc(C(F)(F)F)cc2)[C@@H](C)CN([C@H](C)CO)C(=O)c2cc(NC(=O)Nc3ccccc3)ccc2O1,-6.47%
18,COc1ccc(/C=C/C(=O)OCC(=O)NC2CCCCCC2)cc1OC,-1.04%
19,COc1cccc(S(=O)(=O)N(C)C[C@@H]2Oc3ncc(-c4cccc(C(=O)N(C)C)c4)cc3C(=O)N([C@H](C)CO)C[C@H]2C)c1,-6.58%
20,CC(C)C(C)NC(=O)COc1nc2ccccc2nc1N(C)C1CCCCC1 (configuration not stated),6.59%
21,COc1ccc2c3c(n(C)c2c1)[C@@H](CO)N(CC1CC1)CC31CN(C(=O)Nc2c(C)noc2C)C1,-1.03%
22,Cc1ccc(S(=O)(=O)Nc2ccc3c(c2)C(=O)N([C@@H](C)CO)C[C@H](C)[C@@H](CN(C)CC2CC2)O3)cc1,-3.89%
23,NC(N)=Nc1nc(-c2ccccc2)c2cc(Cl)ccc2n1,63.6% (active)
24,COc1ccc(/C=C2\SC(=S)N(CCCC(=O)NC3CCCC3)C2=O)cc1OC,55.1% (active)

row,SMILES,inhibition
1,CO[C@H]1CN(C)C(=O)c2cc(NC(=O)c3cnccn3)ccc2OC[C@@H](C)N(CC2CC2)C[C@@H]1C,-6.87%
2,CC(C)NC(=O)N(C)C[C@@H]1Oc2ncc(C#Cc3ccncc3)cc2C(=O)N([C@@H](C)CO)C[C@@H]1C,-7.78%
3,CCOC(=O)c1cccc(NC(=O)CCOc2ccccc2)c1,-49.3%
4,COC(=O)C1=C(C)N(Cc2cccc(C(F)(F)F)c2)C(=NCc2ccccc2)NC1c1ccc(Cl)cc1 (configuration not stated),36.5%
5,CN(C)CC#Cc1ccc([C@@H]2[C@H](CO)N3CCCCN(C(=O)Nc4ccc(F)cc4)C[C@@H]23)cc1,-2.85%
6,O=C(CCl)Nc1ccc(Sc2ccc(NC(=O)CCl)cc2)cc1,66.1% (active)
7,CCNC(=O)[C@H]1[C@H](CO)[C@H]2Cn3c(ccc(-c4cccc(OC)c4)c3=O)[C@H]2N1Cc1nccs1,2.22%
8,CC(=O)N1[C@H](C(=O)N(C)C)[C@@H](CO)[C@@H]2Cn3c(ccc(-c4ccccc4)c3=O)[C@@H]21,0.262%
9,COc1ccc(OC)c(Cc2cnc3nc(N)nc(N)c3c2C)c1,62.9% (active)
10,COc1cccc2c1C(=O)c1c(O)c3c(c(O)c1C2=O)CC(O)(C(C)=NNC(=O)c1ccc(Cl)c(Cl)c1)CC3OC1CC(N)C(O)C(C)O1 (configuration not stated),63.6% (active)
11,Cc1ccc(-c2cn3cc(C)ccc3n2)cc1,66.7% (active)
12,CCS(=O)(=O)Nc1ccc2c(c1)C(=O)N(C)[C@H]1CC[C@H](CC(=O)Nc3ccccc3)O[C@@H]1CO2,-5.08%
13,O=C(Nc1ccc(Cl)cc1)C1Cc2c(-c3ccc4c(c3)OCO4)ccnc2O1 (configuration not stated),8.69%
14,NC1=CC(=O)C(=O)c2cccnc21,57.3% (active)
15,Brc1ccc2ncnc(NCc3cccnc3)c2c1,-8.78%
16,CCn1c(/C=N/NC(=O)c2ccc(OC)cc2)nc2ccccc21,75.2% (active)
17,Nc1c(C(=O)Nc2ccc3c(c2)OCCO3)nnn1Cc1ccccc1,-100%
18,CN1CCN(CCCCOc2ccccc2-c2ccccc2)CC1,-2.32%
19,COc1cccc(OC)c1C(=O)NC(=S)Nc1ccc(N2CCOCC2)c(Cl)c1,-7.45%
20,C=C(C)C(=O)O[C@H]1C/C(C)=C\C(=O)/C=C(\C)[C@H](O)[C@@H]2OC(=O)C(=C)[C@@H]21,74% (active)
21,C[C@@H]1CN([C@H](C)CO)C(=O)c2cc(NC(=O)Nc3ccccc3)ccc2O[C@@H](C)CCCCO[C@H]1CN(C)Cc1ccc(C(F)(F)F)cc1,71.6% (active)
22,COc1ccccc1-c1ccc2n(c1=O)C[C@@H]1[C@@H](CO)[C@H](C(=O)NCc3ccccc3Cl)N[C@H]21,-17.8%
23,Cc1ccc(CCC(=O)Nc2ncc(Cc3cc(Cl)ccc3Cl)s2)o1,54% (active)
24,COc1ccccc1-c1cc(NC(C)=O)c2ncc(-c3ccc(F)cc3)n2c1,13.6%
